A short description of test [1]: ATG_E_Box_CIS: Attagene CIS-FACTORIAL HepG2 Assay for human Enhancer Box (E-box) (AID 2282936). Particulars: HepG2 E-box cis-reporter transcription, actives raise or lower the signal. The gist of the method: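 DMSO served as negative control and baseline for bidirectional fitting. Human hepatoma HepG2 cells, transiently transfected with cis-reporter constructs, were dosed 24 h; reporter mRNA read by RT-PCR and capillary electrophoresis.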

Test [2] is described as follows: ATG_M_61_CIS: Attagene CIS-FACTORIAL HepG2 Assay for M61 Transcription Factor (Internal Marker) (AID 2282937). The settings on record: HepG2 Attagene CIS-FACTORIAL M61 internal marker reporter; actives raise or lower the signal. The essentials:
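Background-control endpoint: HepG2 cells with cis-regulated reporter constructs, 24 h exposure, reporter mRNA detected via fluorescent primer extension and capillary electrophoresis; values from bidirectional fitting with DMSO baseline.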

A short description of test [3]: ATG_EGR_CIS: Attagene CIS-FACTORIAL HepG2 Assay for human Early Growth Response 1 (EGR1) (AID 2282938). The settings on record: HepG2 Attagene CIS-FACTORIAL EGR reporter mRNA; actives raise or lower the signal. The essentials: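 Endpoint derived by bidirectional fitting versus DMSO vehicle. Method: cis-promoter reporter units transfected into HepG2, 24 h dosing, RNA isolation, RT-PCR with 6-FAM primer extension and HpaI digestion, then capillary electrophoresis fluorescence detection.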

A short description of test [4]: ATG_M_19_CIS: Attagene CIS-FACTORIAL HepG2 Assay for M19 Transcription Factor (Internal Marker) (AID 2282939). The settings on record: HepG2 Attagene CIS-FACTORIAL M19 internal marker reporter; actives raise or lower the signal. The gist of the method: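 HepG2 cells transiently transfected with cis-regulated multiplexed reporter units, dosed 24 h. Reporter mRNA quantified by RT-PCR and capillary electrophoresis; internal background marker fitted bidirectionally versus DMSO.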

The nature of test [5]: ATG_ERE_CIS: Attagene CIS-FACTORIAL HepG2 Assay for Estrogen Response Element (ERE) (AID 2282940). The settings on record: HepG2 ERE cis-reporter, Attagene RNA transcript; actives raise or lower the signal. The essentials:
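HepG2 cells transiently transfected with multiplexed cis-element reporter units, measuring endogenous transcription factor activity; ERE reporter mRNA quantified after 24 h exposure by RT-PCR, fluorescent labelling, HpaI digestion and capillary electrophoresis. Bidirectional change versus DMSO.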

Test [6] is described as follows: ATG_Ets_CIS: Attagene CIS-FACTORIAL HepG2 Assay for human Erythroblast Transformation Specific (ETS) (AID 2282941). The settings on record: HepG2 ETS cis-reporter transcription, actives raise or lower the signal. The gist of the method: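 After transient cis-reporter transfection, HepG2 cells receive test chemical for 24 h. Reporter mRNA levels, measured by RT-PCR and capillary electrophoresis fluorescence, are analysed bidirectionally relative to the DMSO baseline.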

Test [7] deals with Hepatocyte nuclear factor 3-beta (Homo sapiens) (UniProt Q9Y261). Put plainly: ATG_FoxA2_CIS: Attagene CIS-FACTORIAL HepG2 Assay for human Forkhead box A2 (FOXA2) (AID 2282942). Particulars: HepG2 cis-reporter transcription factor activity, 24 h; actives raise or lower the signal. The gist of the method:
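Measured: reporter mRNA induction or loss in HepG2 transiently carrying multiple cis-regulated reporter units, 24 h after dosing. Quantified by RT-PCR plus capillary electrophoresis, normalised to DMSO.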

A short description of test [8]: ATG_FoxO_CIS: Attagene CIS-FACTORIAL HepG2 Assay for human Forkhead box O (FoxO) (AID 2282943). The settings on record: HepG2 Attagene cis-reporter, FoxO element, mRNA; actives raise or lower the signal. The gist of the method:
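Endogenous transcription factor activity read from multiplexed cis-promoter reporter transcripts in transiently transfected HepG2, 24 h after dosing. Reporter RNA measured via RT-PCR plus capillary electrophoresis of FAM-labeled products; gain or loss relative to DMSO.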

Test [9] can be described thus: ATG_GATA_CIS: Attagene CIS-FACTORIAL HepG2 Assay for human GATA Binding Protein (AID 2282944). The settings on record: HepG2 GATA cis-element reporter, Attagene multiplex mRNA; actives raise or lower the signal. The gist of the method:
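HepG2 cells transiently transfected with multiplexed cis-element reporter units measure endogenous GATA activity; after 24 h compound exposure, reporter mRNA quantified by RT-PCR and capillary electrophoresis. Changes fitted in both directions vs DMSO.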

Test [10] is described as follows: ATG_GLI_CIS: Attagene CIS-FACTORIAL HepG2 Assay for human Zinc Finger Protein GLI1 (AID 2282945). The settings on record: HepG2, Attagene cis-factorial reporter mRNA, GLI element; actives raise or lower the signal. The gist of the method: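 Bidirectional curve fits relative to DMSO, using reporter mRNA levels from RT-PCR plus capillary electrophoresis. Cells were HepG2 transiently carrying cis-regulated reporter constructs, harvested 24 h after dosing.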

A short description of test [11]: ATG_GRE_CIS: Attagene CIS-FACTORIAL HepG2 Assay for human Glucocorticoid Response Elements (GRE) (AID 2282947). The settings on record: HepG2 GRE cis-reporter, Attagene multiplex mRNA; actives raise or lower the signal. The gist of the method:
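Assay uses human hepatoma HepG2 cells transfected with cis-promoter reporter units, exposed 24 h. mRNA from reporters detected by RT-PCR plus capillary electrophoresis; DMSO serves as negative control and baseline.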

Test [12] is described as follows: ATG_ISRE_CIS: Attagene CIS-FACTORIAL HepG2 Assay for human Interferon Regulatory Factor 1 (IRF1) binding to an Interferon-Stimulated Response Element (ISRE) (AID 2282948). The settings on record: HepG2 ISRE cis-reporter (Attagene), mRNA transcription readout; actives raise or lower the signal. The gist of the method: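 Quantitation relies on labelled RT-PCR fragments separated by capillary electrophoresis. Human HepG2 cells bearing cis-promoter reporter constructs were treated 24 h; DMSO served as baseline for bidirectional fitting.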

The nature of test [13]: ATG_M_32_CIS: Attagene CIS-FACTORIAL HepG2 Assay for M32 Transcription Factor (Internal Marker) (AID 2282949).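 Further: background control marker of the multiplexed CIS panel rather than a real target.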 Particulars: HepG2 Attagene cis-factorial M32 reporter, mRNA; actives raise or lower the signal. The gist of the method: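 Following 24 h chemical exposure of HepG2 cells transiently expressing cis-promoter reporter constructs, reporter transcript levels were determined by RT-PCR with fluorescent labelling and capillary electrophoresis, then fitted bidirectionally against DMSO.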

Test [14] is described as follows: ATG_M_06_CIS: Attagene CIS-FACTORIAL HepG2 Assay for M06 Transcription Factor (Internal Marker) (AID 2282950). The settings on record: HepG2 Attagene CIS-FACTORIAL M06 internal marker reporter; actives raise or lower the signal. The essentials: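 Internal background marker within multiplexed cis-reporter HepG2 system. Cells transiently transfected, dosed 24 h; reporter mRNA measured by RT-PCR, HpaI digestion and capillary electrophoresis. Bidirectional fit relative to DMSO.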

The target in test [15] is Hypoxia-inducible factor 1-alpha (Homo sapiens) (UniProt Q16665). Put plainly: ATG_HIF1a_CIS: Attagene CIS-FACTORIAL HepG2 Assay for human Hypoxia Inducible Factor 1 (HIF1A) (AID 2282951). Particulars: HepG2 Attagene cis-factorial HIF1a reporter transcription; actives raise or lower the signal. The essentials:
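Dosed 24 h, transfected HepG2 cells yielded total RNA whose reporter transcripts were RT-PCR-amplified and sized by capillary electrophoresis using fluorescent labelling; DMSO defined baseline, with gain and loss of signal both fitted.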

Test [16] has as its target Hepatocyte nuclear factor 6 (Homo sapiens) (UniProt Q9UBC0). Put plainly: ATG_HNF6_CIS: Attagene CIS-FACTORIAL HepG2 Assay for human Hepatocyte Nuclear Factor 6 (HNF6) (AID 2282952). The settings on record: HepG2 Attagene cis-factorial HNF6 reporter transcription; actives raise or lower the signal. The gist of the method:
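Transiently transfected HepG2 cells expressing cis-regulated reporter transcription units were exposed to chemical for 24 h in a 24-well format. Reporter transcript abundance was determined by fluorescence capillary electrophoresis.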

Test [17] deals with Heat shock factor protein 1 (Homo sapiens) (UniProt Q00613). Put plainly: ATG_HSE_CIS: Attagene CIS-FACTORIAL HepG2 Assay for human Heat Shock Transcription Factor 1 (HSE) (AID 2282953). Particulars: HepG2 HSE cis-reporter, Attagene RNA transcription; actives raise or lower the signal. The gist of the method:
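HepG2 cells transfected with cis-promoter reporter units sensing endogenous transcription factor activity; reporter mRNA quantified 24 h post-dose by RT-PCR and capillary electrophoresis of 6-FAM-labelled products. Bidirectional fitting against DMSO.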

Test [18] is described as follows: ATG_MRE_CIS: Attagene CIS-FACTORIAL HepG2 Assay for human Metal Responsive Element (MRE) (AID 2282954). Particulars: HepG2 MRE cis-reporter transcription, Attagene multiplex; actives raise or lower the signal. The essentials:
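After a 24 h chemical exposure, transiently transfected HepG2 cells yield RNA whose reporter sequences are amplified, FAM-labelled and sized by capillary electrophoresis. Curves are fitted bidirectionally relative to DMSO.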

The nature of test [19]: ATG_PBREM_CIS: Attagene CIS-FACTORIAL HepG2 Assay for human Phenobarbital-responsive Enhancer Module (PBREM) (AID 2282955). The settings on record: HepG2 PBREM cis-reporter, Attagene multiplexed transcription; actives raise or lower the signal. The gist of the method:
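Transfected liver-derived HepG2 cells exposed 24 h; PBREM reporter transcript quantified via RT-PCR and capillary electrophoresis, with activity in either direction referenced to DMSO.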

The source made the active and inactive calls. How the source made its calls: active means hit-call score of the fitted dose curve at least 0.9, where 1 is the maximum; inactive means score below 0.9.

The AC50 is the midpoint of the concentration-response curve, whichever way the signal moves.

Heat shock factor protein 1 (Homo sapiens), sequence (Q00613 whole entry, looked up): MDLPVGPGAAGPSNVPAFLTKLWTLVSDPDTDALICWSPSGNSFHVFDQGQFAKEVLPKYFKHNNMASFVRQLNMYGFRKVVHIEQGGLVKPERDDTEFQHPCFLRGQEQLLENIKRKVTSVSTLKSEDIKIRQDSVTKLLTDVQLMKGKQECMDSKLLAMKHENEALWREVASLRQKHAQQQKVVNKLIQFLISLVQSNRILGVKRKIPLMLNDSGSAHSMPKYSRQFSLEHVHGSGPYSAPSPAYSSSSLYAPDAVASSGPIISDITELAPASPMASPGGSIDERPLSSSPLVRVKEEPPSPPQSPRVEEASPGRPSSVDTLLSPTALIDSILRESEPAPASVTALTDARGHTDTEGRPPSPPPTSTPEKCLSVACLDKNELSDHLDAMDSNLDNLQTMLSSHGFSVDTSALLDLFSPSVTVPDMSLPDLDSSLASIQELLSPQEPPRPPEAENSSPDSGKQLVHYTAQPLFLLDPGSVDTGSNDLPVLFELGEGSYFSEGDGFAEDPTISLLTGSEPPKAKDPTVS
Hypoxia-inducible factor 1-alpha (Homo sapiens), sequence (Q16665 whole entry, looked up): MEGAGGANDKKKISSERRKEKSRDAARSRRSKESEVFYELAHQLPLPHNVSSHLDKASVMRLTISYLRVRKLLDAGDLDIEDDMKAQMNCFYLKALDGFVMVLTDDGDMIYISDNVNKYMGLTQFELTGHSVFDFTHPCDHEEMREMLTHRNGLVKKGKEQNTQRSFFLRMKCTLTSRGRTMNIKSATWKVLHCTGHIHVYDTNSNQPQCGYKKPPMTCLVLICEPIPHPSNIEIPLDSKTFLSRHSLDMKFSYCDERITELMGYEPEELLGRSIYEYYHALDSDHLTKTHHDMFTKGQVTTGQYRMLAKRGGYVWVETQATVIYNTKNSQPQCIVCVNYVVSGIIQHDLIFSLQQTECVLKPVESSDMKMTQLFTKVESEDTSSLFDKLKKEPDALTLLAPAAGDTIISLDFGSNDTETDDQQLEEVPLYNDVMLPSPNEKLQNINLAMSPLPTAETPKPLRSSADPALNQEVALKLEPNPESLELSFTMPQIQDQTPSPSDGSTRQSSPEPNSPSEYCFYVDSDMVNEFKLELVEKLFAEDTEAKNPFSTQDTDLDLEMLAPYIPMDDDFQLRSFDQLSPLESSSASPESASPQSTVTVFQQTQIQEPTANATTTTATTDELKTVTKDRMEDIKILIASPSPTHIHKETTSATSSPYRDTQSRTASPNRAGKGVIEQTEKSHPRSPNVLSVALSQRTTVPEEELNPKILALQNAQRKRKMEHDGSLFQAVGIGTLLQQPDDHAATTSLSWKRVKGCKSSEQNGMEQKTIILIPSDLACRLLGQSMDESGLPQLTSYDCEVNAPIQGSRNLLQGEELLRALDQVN
Hepatocyte nuclear factor 3-beta (Homo sapiens), sequence (Q9Y261 whole entry, looked up): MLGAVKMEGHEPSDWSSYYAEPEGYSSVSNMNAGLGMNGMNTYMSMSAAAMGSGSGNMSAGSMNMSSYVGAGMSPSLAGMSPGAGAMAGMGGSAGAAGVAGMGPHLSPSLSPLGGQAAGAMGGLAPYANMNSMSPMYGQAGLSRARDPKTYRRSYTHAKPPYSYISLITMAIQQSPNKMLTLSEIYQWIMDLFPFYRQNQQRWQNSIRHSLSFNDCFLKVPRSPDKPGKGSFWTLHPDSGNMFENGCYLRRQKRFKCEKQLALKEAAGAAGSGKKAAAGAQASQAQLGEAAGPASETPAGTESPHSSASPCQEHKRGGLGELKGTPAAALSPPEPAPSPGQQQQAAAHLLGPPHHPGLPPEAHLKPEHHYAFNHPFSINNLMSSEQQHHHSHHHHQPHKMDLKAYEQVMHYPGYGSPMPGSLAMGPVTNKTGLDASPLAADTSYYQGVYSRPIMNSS
Hepatocyte nuclear factor 6 (Homo sapiens), sequence (Q9UBC0 whole entry, looked up): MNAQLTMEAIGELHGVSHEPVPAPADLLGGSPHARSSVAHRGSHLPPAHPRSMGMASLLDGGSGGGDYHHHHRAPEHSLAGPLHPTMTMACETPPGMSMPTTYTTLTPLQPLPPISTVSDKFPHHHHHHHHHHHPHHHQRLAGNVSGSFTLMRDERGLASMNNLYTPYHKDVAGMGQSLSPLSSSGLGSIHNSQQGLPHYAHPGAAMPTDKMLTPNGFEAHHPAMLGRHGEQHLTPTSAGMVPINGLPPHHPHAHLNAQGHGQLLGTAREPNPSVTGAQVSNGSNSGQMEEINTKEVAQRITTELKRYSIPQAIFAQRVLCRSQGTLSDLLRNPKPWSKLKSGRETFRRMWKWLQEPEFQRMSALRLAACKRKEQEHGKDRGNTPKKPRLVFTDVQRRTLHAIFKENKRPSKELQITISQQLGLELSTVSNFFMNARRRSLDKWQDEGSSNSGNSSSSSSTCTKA

For the molecule `O=C(Oc1ccccc1)c1ccc2ccccc2c1O`, the AC50 was 37.2 µM (active) in test [1]; 48.7 µM (active) in [3]; 31.2 µM (active) in test [5]; 34.6 µM (active) in test [15]; 66.2 µM (active) in [17]; 57.2 µM (active) in test [18]. Moreover, the AC50 in test [19] was 24.8 µM (active). Also, the outcome in test [2], in test [4], in test [6], in test [7], in test [8] and in test [9] was inactive. For the same molecule, the call in test [10], in test [11], in test [12], in [13], in test [14] and in [16] was inactive.
For the molecule `CCN(CC)c1ccc(C(=O)c2ccccc2C(=O)O)c(O)c1`, the outcome in test [1], in [2], in test [3], in test [4], in test [5] and in [6] was inactive. Moreover, the molecule was classed as inactive in [7], in test [8], in [9], in test [10], in test [11] and in [12]. Also, the molecule was called inactive in test [13], in test [14], in test [15], in [16], in test [17] and in [18]. In addition, the AC50 in test [19] was 1.89 µM (active).
In the case of `CCCCCCCCCCCCCCCCCC#N`, the result in [1], in test [2], in test [3], in [4], in [5] and in test [6] was inactive. The molecule was called inactive in test [7], in test [8], in test [9], in [10], in test [11] and in test [12]. The call in test [13], in test [14], in test [15], in [16], in test [17] and in test [18] was inactive. Also, in [19], the outcome was inactive.
Regarding `CCOC(F)(F)C(F)(F)C(F)(F)C(F)(F)F`, the result in test [1], in test [2], in test [3], in test [4], in test [5] and in [6] was inactive. Further, the molecule was classed as inactive in test [7], in test [8], in test [9], in test [10], in test [11] and in [12]. The molecule was classed as inactive in test [13], in [14], in [15], in [16], in [17] and in [18]. In addition, the outcome in test [19] was inactive.
As for `CC(C)(C)C(=O)C=Cc1ccc(Cl)cc1`, the AC50 in [1] was 165 µM (active); in [2] it was 148 µM (active); in test [3] it was 30.2 µM (active); in test [5] it was 155 µM (active); in [7], 178 µM (active); in [10], 59.1 µM (active). Moreover, the AC50 in [12] is 24.9 µM (active); in test [13], 132 µM (active); in test [14] it was 148 µM (active); in test [15], 26.3 µM (active); in test [16], 23.6 µM (active); in test [17], 34.3 µM (active). Besides, the AC50 in test [18] was 34 µM (active). The outcome in [4], in [6], in test [8], in test [9], in [11] and in test [19] was inactive.
For the molecule `CCC(CC)C(=O)O`, the result in [1], in test [2], in [3], in test [4], in test [5] and in test [6] was inactive. For the same molecule, the result in test [7], in test [8], in [9], in test [10], in [11] and in test [12] was inactive. Besides, the molecule was classed as inactive in test [13], in test [14], in test [15], in [16], in [17] and in [18]. The result in test [19] was inactive.
`C=CC(=O)OCCC(=O)O`: the outcome in test [1], in [2], in test [3], in test [4], in [5] and in test [6] was inactive. Besides, the result in test [7], in [8], in test [9], in test [10], in test [11] and in test [12] was inactive. Also, the molecule was called inactive in [13], in test [14], in test [15], in test [16], in test [17] and in test [18].

These data come from PubChem BioAssay (EPA / NIEHS).
